SMARCA2 activ = increases SMARCA2 function in MMTV reporter cells. MG213 cells, MMTV-luciferase reporter, dexamethasone, overnight. 370,000 tested, 1% active. activation, % at 9.1 µM; in the data active means activation above about 7.8%;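 further: 0% = vehicle wells and 100% = reference activator wells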
MsrA inhibitor = bovine MsrA inhibition. 360,000 tested, 0.75% active. inhibition, % at 15.5 µM. purified bovine MsrA, absorbance read-out; in the data active means inhibition above about 4.5%;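 further: 0% = vehicle wells with enzyme and 100% = reference inhibitor wells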
MsrA act = activates bovine MsrA enzyme | purified bovine MsrA, absorbance read-out | activation, % at 10.6 µM | 360,000 tested, 0.3% active | AID 602163; in the data active means activation above about 7.5%;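 further: 0% = vehicle and 100% = reference activator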
ABCB6 inh 2 = inhibitors of human ABC transporter ABCB6 | Q9NP58 | K562-ABCB6 porphyrin accumulation, flow cytometry, 1 h; active compounds read low | fluorescence ratio to DMSO, % at 10 µM | 360,000 tested, 0.19% active | AID 602162;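 active means fluorescence ratio to DMSO below 75%, the collection mean minus 3 SD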;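 further: signal is porphyrin accumulated inside mitochondria; 100% equals median channel fluorescence of DMSO control wells; lower ratio means ABCB6 inhibition with less porphyrin fluorescence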
SMARCA2 conf = confirmation of SMARCA2 (BRM) function activators | MG213 cells, MMTV-luciferase with dexamethasone, luminescence, overnight; MG213 cells expressing E1A, Rb sequestered; DMSO wells 0%, reference activator 100% | activation, % at 9.1 µM | AID 652260 | 3,500 tested, 30% active | shares compounds with SMARCA2 activ;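 active means activation above its plate's cutoff, the mean activation of tested wells plus 3 SD, cut at about 7.9% in these data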
VP16 Luc act = counter-screen for SMARCA2 activators: GAL4-VP16 luciferase reporter activation; shares compounds with SMARCA2 activ; HEK293 GAL4-VP16 pG5luc reporter, luciferase luminescence; scaled: DMSO wells 0%, SAHA wells 100%; activation, % at 9.1 µM; 3,500 tested, 41% active;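 active means activation above the solvent-only control well mean plus 3 SD, averaged across control plates, cut at about 5.2% in these data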
* = called active by the depositor; · = not tested or not shown. Compounds with a hit are over-represented: about 2.1% of the library has one in this group of screens.

SMILES	SMARCA2 activ	MsrA inhibitor	MsrA act	ABCB6 inh 2	SMARCA2 conf	VP16 Luc act
CCc1ccc(NC(=O)c2ccccc2Br)cc1	9.9*	0	-9	90	5	10*
CCSc1nc(N2CCCCC2)c2c(c1C#N)CCCC2	-1	2	0	93	·	·
CCc1ccc(OC(=O)Nc2ccccc2)cc1	10*	-1	-1	95	9.2*	12*
C/C(=N\NC(=O)c1cccs1)c1ccncc1	9.5*	1	-3	102	4	1
CC(=O)N1Cc2cc(C(=O)NCC(F)(F)F)nc(-c3cccc(-c4cc5ccccc5o4)c3)c2[C@@H]1CCO	2	1	-2	86	·	·
CCCC[C@H]1C2CC(OC(=O)Nc3ccc(Br)cc3)C(C2)[C@H]2CCCCN21 (stereo partly drawn)	0	·	·	·	·	·
O=C(NC1CCCC1)C1c2ccccc2OCC(=O)N1CCc1c[nH]c2ccccc12 (stereo not drawn)	-5	-1	-1	95	·	·
CCOc1ccc(OCc2cccc(C(=O)N/N=C/c3cccnc3)c2)cc1	8.5*	0	-2	98	13*	21*
COc1ccccc1CCC(=O)Nc1ccc2c(c1)c(=O)n(C)n2-c1cccs1	1	0	-6	97	·	·
COc1ccccc1Cc1c(-c2ccccc2)nc2ccc(Br)cn12	0	0	-3	112	·	·
COc1cc(F)ccc1Oc1cccc2c1S(=O)(=O)N([C@H](C)c1ccccc1)C[C@@H](COCc1ccccc1)O2	-2	0	·	·	·	·
COc1ccc(NC(=O)C2CCCN(c3nccc(C)n3)C2)cc1 (stereo not drawn)	-3	0	-2	96	·	·
COCCNC(=O)/C(C#N)=C/C=C/c1ccccc1[N+](=O)[O-]	12*	4	-4	97	18*	0
CN(C)CCOc1nc(-c2ccccc2)nc2c1oc1ccccc12	16*	-1	2	103	31*	1
Cc1nc(CNS(=O)(=O)c2ccc(F)cc2)cs1	8.4*	0	-3	98	-6	0
CC(C)C[C@H]1COc2c(Cl)cccc2S(=O)(=O)N1	-1	-1	·	·	·	·
C/C(=N/NC(=O)c1ccoc1C)c1cccs1	13*	·	·	·	9.2*	5.2*
COCCN1CCN(C(=O)c2cc(COc3ccc(Cl)cc3OC)on2)CC1	8.3*	0	-11	101	14*	9.7*
O=c1c2ccccc2nnn1CCc1ccccc1	10*	-1	5	100	11*	10*
C=CCN1[C@@H](C)COc2cccc(N3CCCC3)c2S1(=O)=O	0	·	·	·	·	·
C[C@@H]1[C@@H](c2ccccc2)c2cc3ccccc3nc2-c2nc3ccccc3cc2[C@@H]1C(=O)N1CCCC1	-1	·	·	·	·	·
Cc1nc(NCCc2ccccc2)sc1C(=O)N(C)C	8.6*	0	-1	98	3	4
COc1ccc(C(=O)N/N=C/C(Br)=C/c2ccccc2)cc1	8	1	-2	95	·	·
Cc1ccccc1-c1nnc(SCc2ccccc2F)o1	5	1	-1	96	·	·
COc1ccc(Br)c(C(=O)Nc2nc3ccccc3[nH]2)c1	8.8*	-1	-1	100	7.8*	2
SMILES	SMARCA2 activ	MsrA inhibitor	MsrA act	ABCB6 inh 2	SMARCA2 conf	VP16 Luc act
CC#CC#Cc1cccc(=O)o1	9.8*	3	-4	100	15*	3
COCC(=O)N1[C@H](CO)[C@@H](c2ccc(-c3cccnc3)cc2)[C@H]1CN(C)S(=O)(=O)c1ccccc1[N+](=O)[O-]	1	·	·	·	·	·
COc1ccc2cc3cc(C(=O)Nc4cc(OC)c(OC)c(OC)c4)oc3nc2c1	-4	1	-6	95	·	·
Cc1cccc2nc(CSc3nnc4ccccn34)cn12	8.4*	-1	-1	101	9.9*	12*
Cc1ccc2cc(CCNC(=O)c3cccs3)c(=O)[nH]c2c1	8.1*	2	-4	94	6	8.3*
Cc1onc(-c2c(F)cccc2Cl)c1C(=O)NC(=S)NC1CCS(=O)(=O)C1 (stereo not drawn)	15*	0	-1	100	0	0
Cc1ccc(-c2cc(-c3ccccc3Cl)[nH]n2)c(O)c1	8.6*	0	6	98	4	11*
C/C(=N\NC(=O)Cc1c(C)[nH][nH]c1=O)c1ccc(Cl)c(Cl)c1	8.0*	0	-3	95	0	3
CC(C)(C)c1ccc(-c2nnc(SCC(=O)Nc3ccc4cn[nH]c4c3)n2-c2ccc(Cl)cc2)cc1	3	·	·	·	·	·
Cc1cccc(NC(=O)CCc2ccccc2)c1	9.2*	0	-3	97	5	2
Nc1ccc(Cn2ccc3c4c(N)nc(N)nc4ccc32)cc1	-4	1	-6	90	·	·
COc1ccc(NC(=S)N(CCc2c(C)[nH]c3ccccc23)Cc2cccnc2)cc1	9.1*	0	-11	97	-2	0
Cc1occc1C(=O)N/N=C/c1ccc[nH]1	8.2*	2	-3	103	3	2
O=C(Nc1ccc(F)cc1)Nc1ccc2c(c1)CCC2	3	-1	-4	97	·	·
Clc1ccc(C=Cc2ccccn2)cc1	19*	0	-6	102	6	8.0*
Cc1ccc(NCCC(=O)c2cccc([N+](=O)[O-])c2)cc1	9.4*	0	0	96	8.0*	1
CCCCCC[C@@H](CN(CCCC)S(C)(=O)=O)c1ccccc1	-1	·	·	·	·	·
CCOc1ccc(NC(=O)CCNS(=O)(=O)c2ccc3c(c2)oc(=O)n3C)cc1	8.0*	0	-1	101	-1	-1
CCC(C(=O)O)N1C(=O)/C(=C/C(C)=C/c2ccccc2)SC1=S (stereo not drawn)	-4	2	-2	100	·	·
O=C(CNS(=O)(=O)c1ccccc1)OCC(=O)c1ccc(OC(=O)c2ccccc2)cc1	8.7*	-1	-2	106	18*	2
C[C@@H]1OCN(C)[C@H]2C[C@H]3c4[nH]c5cccc(-c6cccc(F)c6)c5c4CCN3C(=O)[C@@H]12	1	·	·	·	·	·
O=C(N/N=C/C=C\c1ccccc1[N+](=O)[O-])c1ccco1	2	4	-12	105	·	·
COc1ccc2[nH]c(=O)c(C(c3nnnn3C(C)(C)C)N(Cc3ccco3)CC3CCCO3)cc2c1 (stereo not drawn)	12*	0	-5	100	-3	1
Cc1ccc(NC(=O)C2CCCN2S(=O)(=O)c2cccnc2)cc1C (stereo not drawn)	-4	·	·	·	·	·
C/C(=N\NC(=S)Nc1ccccc1)C1Cc2ccccc2C(=O)O1 (stereo not drawn)	8.3*	-1	1	101	2	3
COC(=O)[C@]12C[C@H](CC(=O)N3CCOCC3)C(=O)N(Cc3ccco3)C1=C[C@H](C(C)C)O[C@@H]2C1CC1	9.6*	·	·	·	0	3
O=C(Nc1nnc([C@@H]2C[C@H](O)[C@@H](CO)O2)s1)Nc1ccc(F)cc1F	-3	2	-1	100	·	·

Source: PubChem (several laboratories)
